This is an account of results in PubChem BioAssay.

Calls of active or inactive are those of the source.

Test [1] can be described thus: small molecules captured by biotinylated probe aFSTL3 – biochemical, small-molecule microarray, fluorescence 635/667, stem cell growth factor project, primary screen (AID 1064).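 Also: measures binding of the biotinylated anti-FSTL3 antibody to printed compounds.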 Particulars: higher = more signal.
Test [2] is described as follows: binders from COS7 lysate, DM2A8 probe, primary screen, torsin A project, cell lysate, small-molecule microarray, fluorescence 635/667 (AID 1065). Particulars: higher = more signal, COS7 lysate expressing mutant human TOR1A.
Test [3] is described as follows: small molecules captured by biotinylated probe aFGF2 – biochemical, small-molecule microarray, fluorescence 635/667, stem cell growth factor project, primary screen (AID 1067).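 Also: measures binding of biotinylated aFGF2 protein to printed compounds on slides; z-score merges feature fluorescence and signal-to-noise across triplicate slides.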 Particulars: higher = more signal.
A short description of test [4]: small molecules captured by biotinylated probe aFGF10 – biochemical, small-molecule microarray, fluorescence 635/667, stem cell growth factor project, primary screen (AID 1071).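 Also: score merges 667 nm spot intensity and signal to noise from triplicate slides.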 The settings on record: higher = more signal.
The target of test [5] is Neurogenic locus notch homolog protein 2 (Homo sapiens) (UniProt Q04721). The experiment in a line: small molecules binding Notch2 protein – biochemical, small-molecule microarray, 635 nm fluorescence, stem cell growth factors, primary screen (AID 1073). The settings on record: higher = more signal.
For test [6], the target named is Pro-neuregulin-1, membrane-bound isoform (Homo sapiens) (UniProt Q02297). The experiment in a line: small molecules binding neuregulin-1 protein – biochemical, small-molecule microarray, fluorescence 635/667, psychiatric disease protein project, primary screen (AID 1075).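 Also: score combines 667 nm spot fluorescence with signal to noise.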 Particulars: NRG1 binding, 635 nm fluorescence, higher = more signal.
Test [7] has as its system Neuregulin-1 EGF-like domain. The experiment in a line: small molecules binding NRG1 EGF domain – biochemical, small-molecule microarray, 635 nm fluorescence, primary screen (AID 1081).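 Also: binding of the protein to compounds printed on small-molecule microarray slides.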 The settings on record: higher = more signal.
Test [8] in a line: FRG1 expression reporter modulators in myotubes – cell-based, C2C12 myotubes, firefly/Renilla luciferase, luminescence, FRG1 inhibition for FSHD, primary screen (AID 1084). The settings on record: FRG1 promoter luciferase, higher = more signal, called active from +8 up or from −8 down.
Test [9] can be described thus: small molecules captured by biotinylated probe aFST – biochemical, small-molecule microarray, fluorescence 635/667, stem cell growth factor project, primary screen (AID 1086).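 Also: score merges 667 nm fluorescence with signal-to-noise of each printed compound spot.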 Particulars: higher = more signal.
Test [10] is described as follows: binders of probe aHhip on microarray, primary screen, stem cell growth factor project, biochemical, small-molecule microarray, fluorescence 635/667 (AID 1087).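 Also: score merges spot fluorescence at 667nm with spot signal to noise ratio.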 The settings on record: higher = more signal.
Test [11] deals with PRMT1 (protein arginine N-methyltransferase 1). The experiment in a line: small molecules binding arginine methyltransferase PRMT1 – biochemical, small-molecule microarray, 635 nm fluorescence, primary screen (AID 1088).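 Also: binding of Prmt1 protein to compounds spotted on small-molecule microarray slides.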 Particulars: higher = more signal.
Test [12] can be described thus: growth effects on S. cerevisiae YJM789 – YJM789 clinical isolate, OD600, 24 h, basal, primary screen (AID 1089).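 Also: growth of clinical yeast isolate S. cerevisiae YJM 789 seeded 1000 cells per well; test concentration not given here.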 The settings on record: higher = more signal, called active from +8 up or from −8 down.
Test [13] can be described thus: S. pombe growth modifiers, basal conditions – strain 972, OD600, 24 h, no modulator, primary screen (AID 1090).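 Also: basal condition with compound alone and no growth modifier present; test concentration not given here.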 The settings on record: S. pombe 972 growth, higher = more signal, called active from +8 up or from −8 down.
The nature of test [14]: budding yeast growth modifiers under rapamycin – strain BY4716, OD600, 96 h, primary screen (AID 1091). Also: test concentration not given here. The settings on record: S. cerevisiae BY4716 + rapamycin, higher = more signal, called active from +8 up or from −8 down.
For test [15], the target named is Torsin-1A-interacting protein 2 (Homo sapiens) (UniProt Q8NFQ8). The experiment in a line: small molecules binding lysate-expressed LULL1 – cell lysate, human LULL1 lysate, 635/667 nm fluorescence, primary screen (AID 1092).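 Also: score merges per-feature 667 nm fluorescence with signal-to-noise.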 Particulars: small-molecule microarray, hLULL1 lysate binding, 635 nm fluorescence; higher = more signal.
A short description of test [16]: optical density change of DRC41 E. coli – strain DRC41, OD650, 24 h, E. coli filamentation project, primary screen (AID 1093).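 Also: MC1000 strain lacking acrAB efflux and sulA so SOS filamentation is blocked; test concentration not given here.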 Particulars: E. coli DRC41 growth, higher = more signal, called active from +8 up or from −8 down.
Test [17] in a line: probe aLefty2 binding to arrayed compounds – biochemical, biotinylated probe, 635/667 nm fluorescence, primary screen (AID 1094).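 Also: score merges spot fluorescence near 667 nm with spot signal-to-noise ratio.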 Particulars: small-molecule microarray, higher = more signal.
For test [18], the system named is Noggin (protein binding on small-molecule microarray). The experiment in a line: small molecules binding Noggin protein – biochemical, 635/667 nm fluorescence, primary screen (AID 1095).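 Also: score merges 667 nm feature fluorescence with signal to noise over triplicate slides.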 Particulars: 635 nm fluorescence, higher = more signal.
Test [19] has as its target Neurogenic locus notch homolog protein 3 (Homo sapiens) (UniProt Q9UM47). The experiment in a line: small molecules binding NOTCH3 protein – biochemical, 635/667 nm fluorescence, primary screen (AID 1096). The settings on record: small-molecule microarray, 635 nm fluorescence, higher = more signal.
The nature of test [20]: probe aEGFR binding to arrayed compounds – biochemical, biotinylated probe, 635/667 nm fluorescence, primary screen (AID 1097).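 Also: probe is a biotinylated anti-EGFR antibody binding compounds printed on slides; score combines fluorescence near 667 nm and signal to noise of each spot.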 Particulars: small-molecule microarray, higher = more signal.

Pro-neuregulin-1, membrane-bound isoform (Homo sapiens), sequence (Q02297 whole entry, looked up, the tested form may be a part, canonical isoform): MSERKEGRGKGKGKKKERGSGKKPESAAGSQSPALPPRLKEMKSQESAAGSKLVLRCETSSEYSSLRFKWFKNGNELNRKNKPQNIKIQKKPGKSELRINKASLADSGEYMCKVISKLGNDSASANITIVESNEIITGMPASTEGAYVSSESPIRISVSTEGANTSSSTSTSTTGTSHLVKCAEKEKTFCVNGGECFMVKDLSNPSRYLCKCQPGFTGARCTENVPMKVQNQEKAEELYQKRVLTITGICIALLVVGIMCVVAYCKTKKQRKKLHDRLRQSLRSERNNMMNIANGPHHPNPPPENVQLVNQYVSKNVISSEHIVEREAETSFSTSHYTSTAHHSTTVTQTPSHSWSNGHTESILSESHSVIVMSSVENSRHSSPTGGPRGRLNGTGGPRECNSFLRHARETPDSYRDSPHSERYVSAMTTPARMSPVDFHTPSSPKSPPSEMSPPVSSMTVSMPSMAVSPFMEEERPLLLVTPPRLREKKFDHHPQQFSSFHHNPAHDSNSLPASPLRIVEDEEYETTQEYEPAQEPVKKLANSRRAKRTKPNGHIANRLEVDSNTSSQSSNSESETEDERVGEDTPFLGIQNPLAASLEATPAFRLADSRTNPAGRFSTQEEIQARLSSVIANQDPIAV
Neurogenic locus notch homolog protein 3 (Homo sapiens), sequence (Q9UM47 whole entry, looked up): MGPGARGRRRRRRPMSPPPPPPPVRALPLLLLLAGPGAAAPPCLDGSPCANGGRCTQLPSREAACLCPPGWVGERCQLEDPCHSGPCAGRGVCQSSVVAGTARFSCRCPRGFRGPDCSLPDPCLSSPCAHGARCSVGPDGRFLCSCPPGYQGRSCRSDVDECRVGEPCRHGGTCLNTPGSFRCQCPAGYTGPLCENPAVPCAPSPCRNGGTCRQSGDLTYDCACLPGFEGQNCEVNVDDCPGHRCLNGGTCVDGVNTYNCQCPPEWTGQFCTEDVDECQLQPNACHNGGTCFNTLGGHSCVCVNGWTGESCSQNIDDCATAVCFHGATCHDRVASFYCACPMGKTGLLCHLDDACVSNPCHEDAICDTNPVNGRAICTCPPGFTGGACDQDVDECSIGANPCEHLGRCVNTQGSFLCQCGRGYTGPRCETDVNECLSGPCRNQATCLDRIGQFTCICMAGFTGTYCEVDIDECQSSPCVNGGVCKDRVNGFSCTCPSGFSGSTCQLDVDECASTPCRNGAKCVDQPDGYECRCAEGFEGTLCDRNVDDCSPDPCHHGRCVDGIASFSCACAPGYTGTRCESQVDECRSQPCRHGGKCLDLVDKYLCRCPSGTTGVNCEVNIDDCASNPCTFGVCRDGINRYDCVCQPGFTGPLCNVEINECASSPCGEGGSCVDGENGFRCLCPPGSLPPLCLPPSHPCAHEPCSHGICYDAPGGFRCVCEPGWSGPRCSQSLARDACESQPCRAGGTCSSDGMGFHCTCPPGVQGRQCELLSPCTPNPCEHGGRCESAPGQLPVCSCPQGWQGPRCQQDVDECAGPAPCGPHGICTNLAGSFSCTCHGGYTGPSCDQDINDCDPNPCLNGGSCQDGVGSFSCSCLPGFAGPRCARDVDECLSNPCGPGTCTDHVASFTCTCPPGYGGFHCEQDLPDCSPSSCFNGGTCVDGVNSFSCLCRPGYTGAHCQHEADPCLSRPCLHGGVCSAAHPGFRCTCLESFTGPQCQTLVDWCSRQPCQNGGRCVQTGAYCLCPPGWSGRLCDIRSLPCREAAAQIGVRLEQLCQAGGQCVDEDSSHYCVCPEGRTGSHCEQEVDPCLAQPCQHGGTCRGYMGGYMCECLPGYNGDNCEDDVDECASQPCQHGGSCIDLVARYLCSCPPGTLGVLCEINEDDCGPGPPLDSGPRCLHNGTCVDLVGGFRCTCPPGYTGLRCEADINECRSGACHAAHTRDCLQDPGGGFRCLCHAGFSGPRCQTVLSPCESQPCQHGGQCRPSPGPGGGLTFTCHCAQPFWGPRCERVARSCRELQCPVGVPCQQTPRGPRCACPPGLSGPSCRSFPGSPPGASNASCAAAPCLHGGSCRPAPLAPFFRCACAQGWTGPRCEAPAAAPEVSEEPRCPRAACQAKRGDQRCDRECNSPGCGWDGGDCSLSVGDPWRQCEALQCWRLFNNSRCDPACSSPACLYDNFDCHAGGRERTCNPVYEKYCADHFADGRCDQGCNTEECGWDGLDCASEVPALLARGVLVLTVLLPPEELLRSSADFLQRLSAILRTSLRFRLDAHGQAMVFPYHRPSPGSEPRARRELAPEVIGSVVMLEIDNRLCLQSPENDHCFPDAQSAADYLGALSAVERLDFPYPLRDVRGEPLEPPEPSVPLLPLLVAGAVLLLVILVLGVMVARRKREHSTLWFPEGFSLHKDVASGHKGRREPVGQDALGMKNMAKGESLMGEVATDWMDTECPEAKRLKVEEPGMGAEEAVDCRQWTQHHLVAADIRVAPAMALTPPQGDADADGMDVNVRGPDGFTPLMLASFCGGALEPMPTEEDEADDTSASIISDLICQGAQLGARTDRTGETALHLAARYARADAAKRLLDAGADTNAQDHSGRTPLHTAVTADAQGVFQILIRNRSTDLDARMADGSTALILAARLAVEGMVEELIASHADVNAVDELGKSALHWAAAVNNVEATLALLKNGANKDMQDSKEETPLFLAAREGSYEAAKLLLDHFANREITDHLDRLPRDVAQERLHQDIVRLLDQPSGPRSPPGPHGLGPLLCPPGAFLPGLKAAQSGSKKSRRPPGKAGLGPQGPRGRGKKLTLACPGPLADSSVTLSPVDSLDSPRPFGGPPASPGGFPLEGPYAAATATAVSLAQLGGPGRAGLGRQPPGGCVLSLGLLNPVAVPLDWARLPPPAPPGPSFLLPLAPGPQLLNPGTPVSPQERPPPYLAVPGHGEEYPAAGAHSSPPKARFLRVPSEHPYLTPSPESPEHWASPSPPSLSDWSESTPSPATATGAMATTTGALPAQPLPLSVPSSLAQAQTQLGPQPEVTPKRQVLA
Torsin-1A-interacting protein 2 (Homo sapiens), sequence (Q8NFQ8 whole entry, looked up): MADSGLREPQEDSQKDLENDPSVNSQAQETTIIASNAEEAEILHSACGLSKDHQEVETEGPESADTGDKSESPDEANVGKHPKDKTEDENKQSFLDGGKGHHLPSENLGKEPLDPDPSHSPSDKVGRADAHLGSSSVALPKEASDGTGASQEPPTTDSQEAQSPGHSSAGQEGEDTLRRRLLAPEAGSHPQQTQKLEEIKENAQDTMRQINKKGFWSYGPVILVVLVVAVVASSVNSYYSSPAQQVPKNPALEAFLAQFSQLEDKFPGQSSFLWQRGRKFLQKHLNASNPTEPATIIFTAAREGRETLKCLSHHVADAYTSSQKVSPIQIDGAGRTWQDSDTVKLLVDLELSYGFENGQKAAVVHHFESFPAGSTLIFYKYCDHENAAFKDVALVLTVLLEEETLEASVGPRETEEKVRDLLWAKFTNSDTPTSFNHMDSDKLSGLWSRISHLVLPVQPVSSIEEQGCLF

As for `C=CCC(OC(C)=O)[C@@H]1[C@@H](N(Cc2cccc3ccccc23)C(=O)Cc2ccc(F)cc2)c2cc(OCCCO)ccc2N1C(=O)c1ccc2ccccc2n1` (stereo not given in full), the composite z-score was 0.258 in [1]; -0.0938 in [2]; 0.0631 in test [3]; 0.0908 in test [4]; 0.179 in test [5]; 0.0429 in [6]. In addition, the composite z-score was -0.429 in [7]; 0.382 in [9]; 0.347 in [10]; -0.293 in test [11]; 0.511 in test [15]; 0.15 in test [17]. Besides, the composite z-score is -0.283 in test [18], 0.104 in test [19] and -0.0897 in test [20]. The z-score is -1.11 (inactive) in test [8]; -0.145 (inactive) in test [12]; 0.732 (inactive) in [13]; -0.342 (inactive) in [14]; 0.265 (inactive) in test [16].
In the case of `O=C1O[C@H](c2ccccc2)[C@H](c2ccccc2)N2[C@H]1[C@@H](C(=O)Nc1nc3ccccc3s1)[C@]1(C(=O)Nc3ccccc31)[C@H]2c1ccc(OCCO)cc1`, the composite z-score was -0.401 in test [1]; 0.292 in test [2]; -0.0734 in test [3]; 0.452 in test [4]; 1.31 in [5]; 1.29 in [6]. In addition, the composite z-score in test [7] was 1.11; in test [9], 0.778; in [10], 0.0854; in test [11] it was 1.31; in test [15], 1.96; in test [17] it was -0.0446. For the same compound, the composite z-score in [18] is 1.5; in [19] it was 1.05; in [20], 0.0162. Further, the z-score in test [8] was 3.35 (inactive); in test [12] it was 1.48 (inactive); in [13] it was 1.95 (inactive); in test [14], 3.31 (inactive); in test [16], 0.0528 (inactive).
`O=C1OCCC/C=C\[C@H]2OC34C=CCN(CCN5CCOCC5)C(=O)[C@H]3N(CCCCCCO)C(=O)[C@@H]4C12` (stereo not given in full): the composite z-score in test [1] is 0.0814; in test [2], 2.31; in [3], -0.171; in [4], -0.291; in test [5], -0.0784; in [6], 1.91. In addition, the composite z-score in test [7] is 1.17; in test [9] it was -0.151; in [10] it was -0.0994; in [11] it was 0.733; in [15], 2.39; in test [17], -0.166. In addition, the results for the composite z-score in test [18], in test [19] and in test [20] were -0.0171, 0.18 and -0.0953, respectively. The z-score in [8] is -1.05 (inactive); in [12] it was -1.84 (inactive); in test [13], -1.29 (inactive); in test [14] it was -0.529 (inactive); in [16], 1.33 (inactive).
For `CCOC(=O)C[C@H]1[C@H](OC(=O)c2cc3ccccc3oc2=O)[C@@H](NC(=O)c2ccc(-c3ccccc3)cc2)c2cc(OCCCO)ccc2N1C(=O)c1ccc2ccccc2n1`, the composite z-score was -0.494 in test [1]; 0.804 in test [2]; -0.0563 in test [3]; 0.684 in test [4]; 0.652 in test [5]; 0.751 in [6]. The composite z-score is 1.03 in test [7]; 0.619 in [9]; -0.0994 in test [10]; 1.25 in [11]; 1.92 in [15]; -0.084 in [17]. Further, the composite z-score in test [18] was 0.873; in test [19] it was 1.05; in test [20] it was -0.0531. The z-score in [8] was -0.185 (inactive); in [12], 0.443 (inactive); in [13], 0.394 (inactive); in test [14], 1.14 (inactive); in [16], -0.0642 (inactive).
Consider `C=CCC(OC(C)=O)[C@@H]1[C@@H](N(Cc2ccc(-c3ccccc3)cc2)C(=O)Cc2ccc(F)cc2)c2cc(OCCCO)ccc2N1C(=O)Cc1ccc(OC)cc1` (stereo not given in full), for which the composite z-score in [1] is -0.134; in test [2], 0.132; in [3], -0.172; in test [4] it was 0.295; in test [5], -0.437; in [6], 0.0936. Further, the composite z-score in [7] was -0.438; in test [9], 0.121; in test [10], -0.175; in test [11] it was -0.712; in [15] it was 0.311; in test [17], 0.0731. For the same compound, the values for the composite z-score in [18], in [19] and in test [20] were -0.128, -0.241 and -0.204, respectively. Further, the z-score was -0.528 (inactive) in test [8]; 0.111 (inactive) in test [12]; 0.278 (inactive) in test [13]; -0.0946 (inactive) in test [14]; 0.245 (inactive) in [16].
As for `COCCOC(=O)N1C(=O)[C@@]2(c3cc(C#CCNC(N)=O)ccc31)[C@H](C(=O)N1CCc3cc(OC)c(OC)cc3C1)[C@H]1C(=O)O[C@H](c3ccccc3)[C@H](c3ccccc3)N1[C@@H]2c1ccccc1OCCO`, the composite z-score in test [1] is -0.178; in [2], 1.05; in [3], -0.0908; in [4], 0.371; in test [5], 0.749; in test [6], 0.202. The composite z-score is 0.869 in test [7]; 0.31 in test [9]; -0.191 in test [10]; 1.37 in test [11]; 2.14 in test [15]; 0.0253 in test [17]. In addition, the values for the composite z-score in [18], in [19] and in [20] were 1.36, 1.11 and -0.0734, respectively. Moreover, the z-score in [8] was -0.902 (inactive); in [12], -0.959 (inactive); in test [13], 0.319 (inactive); in test [14] it was 3.2 (inactive); in [16], 1.16 (inactive).
For `C=CCN1C(=O)[C@@]2(O[C@@H](CCn3cc([C@H](O)c4ccccc4)nn3)[C@H]([Si](C)(C)c3ccc(OC)cc3)[C@H]2C)c2cc(N3CCC3=O)ccc21`, the composite z-score was 0.211 in [1]; 0.175 in test [2]; -0.0894 in test [3]; 0.383 in [4]; -0.496 in test [5]; 0.997 in test [6]. Also, the composite z-score in test [7] was 1.25; in [9], -0.259; in [10], -0.13; in test [11], 0.467; in test [15], 1.03; in test [17] it was -0.11. The composite z-score in test [18] is 0.711; in test [19] it was -0.681; in test [20], -0.183. The z-score was -1.88 (inactive) in test [8]; 1.38 (inactive) in test [12]; 0.95 (inactive) in test [13]; 2.37 (inactive) in [14]; 0.456 (inactive) in [16].
Take `COc1ccc(C#Cc2ccc3c(c2)[C@]2(C(=O)N3)[C@H](c3ccc(O)cc3)N3[C@H](c4ccccc4)[C@H](c4ccccc4)OC(=O)[C@H]3[C@@H]2C(=O)O)cc1`: the composite z-score was -0.789 in test [1]; 0.413 in [2]; -0.161 in [3]; 0.831 in [4]; 0.761 in test [5]; 0.555 in test [6]. Further, the composite z-score in [7] is 1.13; in [9], -0.541; in [10], -1.08; in test [11], 0.525; in test [15] it was 3.12; in [17] it was -0.383. The composite z-score was -0.28 in [18], -0.17 in test [19] and -0.0507 in [20]. In addition, the z-score in test [8] was -0.471 (inactive); in test [12] it was 1.11 (inactive); in test [13], -1.18 (inactive); in test [14], 0.0572 (inactive); in test [16], 1.43 (inactive).
Consider `COc1ccc([Si](C)(C)[C@@H]2[C@@H](CC(=O)N3Cc4ccccc4C[C@H]3CO)O[C@]3(C(=O)N(C)c4ccccc43)[C@H]2C)cc1`, for which the composite z-score in test [1] amounted to 0.279; in test [2], 0.56; in [3] it was 0.0331; in test [4] it was 0.686; in [5], 0.356; in test [6] it was 0.969. The composite z-score was determined as 1.22 in [7]; 0.714 in test [9]; 0.202 in test [10]; 1.53 in [11]; 1.83 in [15]; 0.279 in test [17]. The composite z-score is 1.84 in test [18], 1.11 in [19] and -0.0052 in test [20]. The z-score is -4.24 (inactive) in [8]; -0.912 (inactive) in [12]; 0.256 (inactive) in test [13]; 1.86 (inactive) in test [14]; -0.0789 (inactive) in test [16].
